We go through 13 compounds from PubChem BioAssay (Tox21).

Experiment [1] is described as follows: A CellTox Green Cytotoxicity Assay to monitor cytotoxicity in HEK293 cells - 40 hour (AID 1224871). Also: nearly all actives have a fitted effect of over 45% in size. Also: potency is read from the fitted curve at half-maximal effect. In a few lines:
(§1)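 Nonlytic real-time cytotoxicity: HEK293 + CellTox Green reagent plated, 5 h preincubation, pintool compound addition (23 nL in DMSO), 37 C for 40 h, fluorescence measured at successive time points.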

Experiment [2] in a line: qHTS RealTime-Glo MT Cell Viability Assay in HepG2 cells - 8 hour (AID 1224873). Also: nearly all actives have a fitted effect of over 55% in size. In a few lines: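 HepG2 cells (600/well) mixed with RealTime-Glo MT reagent, settled 5 h at 37 C/5% CO2 before compound addition. Nonlytic NanoLuc luminescence from viable-cell prosubstrate reduction read repeatedly during 40 h treatment at 37 C.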
On the technique in general: Quantitative high-throughput screening tests each substance at several concentrations.

The nature of experiment [3]: qHTS RealTime-Glo MT Cell Viability Assay in HEK293 cells - 40 hour (AID 1224874). Also: nearly all actives have a fitted effect of over 50% in size. Also: potency is read from the fitted curve at half-maximal effect. Particulars: RealTime-Glo luminescence; max response: hits give low values. The essentials:
(§2)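 Cells were seeded together with NanoLuc luciferase and a prosubstrate that viable cells reduce to a luciferase substrate. After a 5 h incubation at 37 C/5% CO2, compounds were added and luminescence was measured repeatedly during 40 h of treatment.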

A short description of experiment [4]: A CellTox Green Cytotoxicity Assay to monitor cytotoxicity in HEK293 cells - 24 hour (AID 1224875). Also: nearly all actives have a fitted effect of over 45% in size. Also: potency is read from the fitted curve at half-maximal effect. As to activity change: series mostly up to about 77 µM. In a few lines: as §1
Experiment [5] can be described thus: A CellTox Green Cytotoxicity Assay to monitor cytotoxicity in HepG2 cells - 16 hour (AID 1224876). Also: nearly all actives have a fitted effect of over 45% in size. In a few lines: (§3)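 Read-out is fluorescence of a cyanine dye excluded from live cells that stains DNA of dead HepG2 cells, with signal proportional to cytotoxicity. Plates were read at 0, 8, 16, 24, 32 and 40 h after compound addition.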
A short description of experiment [6]: qHTS RealTime-Glo MT Cell Viability Assay in HepG2 cells - 32 hour (AID 1224877). Also: nearly all actives have a fitted effect of over 55% in size. In a few lines: (§4)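 Compound treatment began 5 h after plating HepG2 cells (600/well) with NanoLuc luciferase and prosubstrate. Plates stayed at 37 C for 40 h; luminescence was captured at six time points, 0 h through 40 h.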
Experiment [7] can be described thus: A CellTox Green Cytotoxicity Assay to monitor cytotoxicity in HepG2 cells - 24 hour (AID 1224878). Also: nearly all actives have a fitted effect of over 45% in size. The essentials: as §3
Experiment [8] is described as follows: A CellTox Green Cytotoxicity Assay to monitor cytotoxicity in HepG2 cells - 40 hour (AID 1224879). Also: nearly all actives have a fitted effect of over 40% in size. In a few lines: as §3
Experiment [9] can be described thus: A CellTox Green Cytotoxicity Assay to monitor cytotoxicity in HEK293 cells - 32 hour (AID 1224881). Also: nearly all actives have a fitted effect of over 40% in size. Also: potency is read from the fitted curve at half-maximal effect. In a few lines:
as §1

A short description of experiment [10]: A CellTox Green Cytotoxicity Assay to monitor cytotoxicity in HepG2 cells - 0 hour (AID 1224882). Also: nearly all actives have a fitted effect of over 35% in size. The essentials:
as §3

Experiment [11] is described as follows: A CellTox Green Cytotoxicity Assay to monitor cytotoxicity in HepG2 cells - 32 hour (AID 1224883). Also: nearly all actives have a fitted effect of over 50% in size. The essentials:
as §3

Experiment [12] in a line: A CellTox Green Cytotoxicity Assay to monitor cytotoxicity in HEK293 cells - 8 hour (AID 1224884). Also: nearly all actives have a fitted effect of over 35% in size. Also: potency is read from the fitted curve at half-maximal effect. The essentials:
as §1

Experiment [13] can be described thus: qHTS RealTime-Glo MT Cell Viability Assay in HepG2 cells - 16 hour (AID 1224885). Also: nearly all actives have a fitted effect of over 50% in size. The essentials: as §4
A short description of experiment [14]: qHTS RealTime-Glo MT Cell Viability Assay in HEK293 cells - 24 hour (AID 1224886). Also: nearly all actives have a fitted effect of over 50% in size. Also: potency is read from the fitted curve at half-maximal effect. As to activity change, negative = cytotoxicity: top concentration of the series differs between compounds. The essentials:
(§5)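 Quantitative high-throughput screen of the Tox21 10K library in HEK293: cells and RealTime-Glo reagents plated together, compound added at 5 h, luminescence monitored through 40 h at 37 C.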

Experiment [15] can be described thus: qHTS RealTime-Glo MT Cell Viability Assay in HEK293 cells - 8 hour (AID 1224887). The essentials:
as §2

Experiment [16] in a line: A CellTox Green Cytotoxicity Assay to monitor cytotoxicity in HEK293 cells - 16 hour (AID 1224888). Also: nearly all actives have a fitted effect of over 35% in size. Also: potency is read from the fitted curve at half-maximal effect. In a few lines:
as §1

Experiment [17] in a line: qHTS RealTime-Glo MT Cell Viability Assay in HepG2 cells - 0 hour (AID 1224889). Also: nearly all actives have a fitted effect of over 50% in size. Also: potency is read from the fitted curve at half-maximal effect. In a few lines:
as §4

Experiment [18] in a line: A CellTox Green Cytotoxicity Assay to monitor cytotoxicity in HepG2 cells - 8 hour (AID 1224890). Also: nearly all actives have a fitted effect of over 45% in size. In a few lines: as §3
Experiment [19] is described as follows: qHTS RealTime-Glo MT Cell Viability Assay in HEK293 cells - 0 hour (AID 1224880). In a few lines:
as §2

Experiment [20] can be described thus: qHTS RealTime-Glo MT Cell Viability Assay in HEK293 cells - 16 hour (AID 1224872). The essentials:
as §5

Unmarked numbers belong to inactive results. Results filed as inconclusive are left out. The source made the active and inactive calls. Calls follow the shape of the dose curve; as a rule, active = well fitted curve in the direction sought with a large enough effect in the repeat runs; inconclusive = weak or mixed curves; inactive = no such curve, though single readings can be large; an effect the other way counts as inactive or inconclusive.
% is scaled to controls: 0 for no effect and ±100 for the full control effect.

As to `C[C@@H]1C[C@H]2O[C@@]3(O[C@@H]2C(C)(C)O)[C@H](O)[C@@]2(C)[C@@H]4CC[C@H]5C(C)(C)[C@@H](O[C@@H]6OC[C@@H](O)[C@H](O)[C@H]6O)CC[C@@]56C[C@@]46CC[C@]2(C)[C@@H]13`, the Potency entry in [1], in [2], in experiment [4], in experiment [5], in [6] and in experiment [7] was “inactive” in each case. Also, the Potency result in experiment [8], in experiment [9], in experiment [10], in experiment [11], in experiment [12] and in experiment [13] was “inactive” throughout. Also, the Potency entry in experiment [14], in experiment [15], in [16] and in experiment [18] was “inactive” throughout. Moreover, the max response in experiment [3] was -15.4%. In addition, the Potency in [17] is 2.16 µM (active).
As to `C[C@@H](c1ncncc1F)C(O)(Cn1cncn1)c1ccc(F)cc1F` (some centres not stated), the Potency result in experiment [1], in [2], in experiment [4], in experiment [5], in experiment [6] and in experiment [7] was “inactive” throughout. In addition, the Potency result in [8], in experiment [19], in experiment [9], in experiment [10], in [11] and in experiment [12] was “inactive” in each case. In addition, the Potency result in experiment [13], in experiment [14], in experiment [15], in [16], in experiment [17] and in experiment [18] was “inactive” each time. In addition, the max response in [3] is 3.08%.
On to `CCOc1ccc(O)cc1`, for which the Potency result in [1], in experiment [2], in [4], in experiment [5], in experiment [6] and in [7] was “inactive” throughout. Further, the Potency entry in experiment [8], in experiment [19], in [9], in experiment [10], in experiment [11] and in experiment [12] was “inactive” in each case. Moreover, the Potency entry in experiment [13], in [16], in experiment [17] and in [18] was “inactive” throughout. Besides, the Potency in experiment [3] was 11 µM (active).
With `CNC(=O)CN(CCN(CCN(CC(=O)[O-])CC(=O)NC)CC(=O)[O-])CC(=O)[O-].O.[Gd+3]`, the Potency result in experiment [1], in experiment [2], in [4], in [5], in [6] and in [7] was “inactive” in each case. Moreover, the Potency result in experiment [8], in experiment [19], in experiment [9], in [10], in experiment [11] and in [12] was “inactive” each time. Moreover, the Potency result in [13], in experiment [14], in [15], in experiment [16], in experiment [17] and in [18] was “inactive” throughout. Further, in experiment [3], the max response is 2.96%.
Take `O=S(=O)(Oc1ccc(Cl)cc1)c1ccccc1`: the Potency entry in experiment [1], in experiment [2], in [4], in experiment [5], in experiment [6] and in experiment [7] was “inactive” in each case. Further, the Potency entry in [8], in [9], in experiment [10], in experiment [11], in [12] and in experiment [13] was “inactive” each time. The Potency result in experiment [16], in [17] and in experiment [18] was “inactive” throughout. In addition, the max response in experiment [3] was -29.4%.
With `Nc1cccc(S(=O)(=O)c2cccc(N)c2)c1`, the Potency entry in experiment [1], in experiment [2], in experiment [4], in [5], in experiment [6] and in [7] was “inactive” in each case. Besides, the Potency entry in experiment [8], in experiment [19], in experiment [9], in [10], in experiment [11] and in [12] was “inactive” throughout. For the same compound, the Potency result in [13], in [14], in experiment [15], in experiment [16], in [17] and in experiment [18] was “inactive” each time. Also, in experiment [3], the max response is -13.5%.
Consider `Cc1nn(C)c(Oc2ccccc2)c1/C=N/OCc1ccc(C(=O)OC(C)(C)C)cc1`, for which the Potency result in experiment [1], in experiment [2], in experiment [4], in experiment [5], in experiment [6] and in experiment [7] was “inactive” each time. The Potency result in experiment [8], in experiment [19], in [9], in experiment [10], in experiment [12] and in experiment [13] was “inactive” throughout. Further, the Potency entry in [16], in experiment [17] and in experiment [18] was “inactive” in each case. Besides, the figures for the Potency in experiment [3] and in experiment [14] were 0.0062 µM (active) and 0.0049 µM (active), respectively.
In the case of `C[N+](C)(C)CCOC(=O)CCC(=O)OCC[N+](C)(C)C`, the Potency result in experiment [1], in experiment [2], in experiment [4], in [5], in experiment [6] and in experiment [7] was “inactive” in each case. For the same compound, the Potency entry in [8], in [19], in [9], in experiment [10], in experiment [11] and in experiment [12] was “inactive” each time. The Potency entry in experiment [13], in [14], in experiment [15], in [16], in experiment [17] and in experiment [18] was “inactive” in each case. Besides, the max response in experiment [3] is 3.39%.
Take `CCCCCCCN`: the Potency entry in experiment [1], in [2], in experiment [4], in [5], in [6] and in [7] was “inactive” in each case. The Potency entry in [8], in experiment [19], in experiment [9], in experiment [11], in experiment [12] and in experiment [13] was “inactive” throughout. In addition, the Potency entry in [14], in experiment [15], in [16] and in experiment [17] was “inactive” in each case. For the same compound, the max response in experiment [3] is -2.68%.
For `O=C(O)c1ccc(-n2nc(-c3ccccc3O)nc2-c2ccccc2O)cc1`, the Potency entry in experiment [1], in experiment [20], in experiment [4], in [5], in experiment [6] and in experiment [7] was “inactive” in each case. The Potency result in experiment [8], in experiment [19], in [9], in experiment [11], in experiment [12] and in experiment [13] was “inactive” each time. In addition, the Potency result in [14], in [15], in experiment [16] and in [17] was “inactive” each time.
Regarding `CCCCCCCCCCCCCCCCOS(=O)(=O)O`, the Potency in experiment [1] is 21.3 µM (active); in experiment [4], 19 µM (active); in experiment [9] it was 21.3 µM (active); in experiment [12], 23.9 µM (active); in experiment [16], 21.3 µM (active). The Potency entry in experiment [20], in experiment [6], in experiment [19], in experiment [10], in experiment [13] and in [14] was “inactive” in each case. Further, the Potency entry in experiment [15] and in [17] was “inactive” each time. Besides, the max response in [3] was -27.5%.
In the case of `Cc1[nH]c(C)c(Cl)c(=O)c1Cl`, the cytotoxicity increase in experiment [1] was -3.34% [at 15.8 µM]; in experiment [5] it was -3.96% [at 15.8 µM]; in experiment [8], -5.76% [at 15.8 µM]; in experiment [9], -3.98% [at 15.8 µM]; in experiment [11] it was -7.2% [at 15.8 µM]; in experiment [12], -1.54% [at 15.8 µM]. Further, the cytotoxicity increase in experiment [18] was -4.87% [at 15.8 µM]. Also, the viability change, negative = cytotoxic in [2] is 0.139% [at 15.8 µM]. The max response in experiment [3] is -19.8%. The activity change in experiment [4] was -5.28% [at 15.8 µM, hits give high values]; in experiment [16] it was -2.28% [at 15.8 µM, hits give high values]. The activity change, negative = cytotoxic in [6] is 3.22% [at 15.8 µM]; in [13], 0.907% [at 15.8 µM]. Besides, the cytotoxicity in experiment [7] is -5.69% [at 15.8 µM]; in experiment [10] it was -3.1% [at 15.8 µM]. Besides, the results for the activity change, negative = cytotoxicity in [14], in experiment [15] and in experiment [17] were -19.4% [at 15.8 µM], -23.4% [at 15.8 µM] and -1.76% [at 15.8 µM], respectively.
`O=C1C(O)=C(O)C(=O)C(O)=C1O`: the Potency result in experiment [1], in experiment [2], in experiment [4], in experiment [5], in [6] and in experiment [7] was “inactive” each time. The Potency entry in experiment [8], in [19], in experiment [9], in [11], in experiment [12] and in experiment [13] was “inactive” each time. In addition, the Potency entry in [14], in [15], in [16], in experiment [17] and in experiment [18] was “inactive” in each case. Further, in [3], the max response is -9.06%.
